{"source": "PubChem BioAssay (NCI)", "note": "This is part of a sample that, as a whole, favours compounds with a hit. Of some 79,000 tested, about 15% had one in any assay. A number with no mark means an inactive call. Rule as the data show it: active = growth inhibition above about 70%; inactive = the rest. *1 amine or outer side, *2 acyl side, *3 side chain or, on linkers, in order; H or OH if unused. Where a SMILES comes first, the peptide text is derived from it. [ ]: non-standard residue; d: D form. X8 = C=CCC(O[*:1])C(=O)[*:2]; NMeV = CN[CH](C(=O)O)C(C)C; NMeA = CN[CH](C)C(=O)O; βAla = NCCC(=O)O"}
{"assay": "NCI Yeast Anticancer Drug Screen. Data for the bub3 strain (AID 167)", "settings": "S. cerevisiae bub3 mutant strain, at 50.0 µM, hits give high values", "procedure,_shortened": "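Growth of a checkpoint-deficient yeast mutant is measured after compound exposure. Values represent inhibition relative to vehicle.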", "units": {"growth inhibition": "%"}}
{"smiles": "CCC1SCC(C)(C)NC1=O", "note": "(stereo not given)", "growth inhibition": 28.8}
{"smiles": "CCOc1ccccc1NC(=O)C(=O)c1c(O)c2ccc(O)cc2oc1=O", "growth inhibition": -3.25}
{"smiles": "CC[N+](C)(C)c1ccc(/C=C(/C#N)C(=O)OC)cc1", "growth inhibition": -1.2}
{"smiles": "Cc1c(O)c2ccc3ccccc3c2oc1=O", "growth inhibition": -47.4}
{"smiles": "CCOC(=O)CCCOc1ccccc1", "growth inhibition": 16.1}
{"smiles": "CSc1ncc(C#N)c2nc(-c3ccccc3)nn12", "growth inhibition": 12.1}
{"smiles": "CCOc1ccc2nc(NC(=O)C(=O)C(C(=O)c3ccccc3-c3ccccc3)C3OC(=O)c4ccccc43)sc2c1", "note": "(stereo not given)", "growth inhibition": -32.1}
{"smiles": "CC12CC(=O)NC(=O)N1CCS2", "note": "(stereo not given)", "growth inhibition": -13.7}
{"smiles": "CCOC(=O)C(=O)/C(=C/N1CCNC1=S)C(=O)OCC", "growth inhibition": -4.35}
{"smiles": "CC1(C)OC2C(C3N(c4ccccc4)CCN3c3ccccc3)OC(n3ccc(=O)[nH]c3=O)C2O1", "note": "(stereo not given)", "growth inhibition": -2.5}
{"smiles": "C=CCC1OC(=O)CCNC(=O)C(C)N(C)C(=O)C(C(C)C)N(C)C(=O)C(C(C)CC)NC(=O)C2CCCN2C1=O", "note": "(stereo not given) (cyclo([X8]PI[NMeV][NMeA][βAla]); configuration not given here)", "growth inhibition": 8.35}
{"smiles": "CC1N(/N=C/c2ccccc2)C(c2ccccc2)C(c2ccccc2)N1/N=C/c1ccccc1", "note": "(stereo not given)", "growth inhibition": 1.75}
{"smiles": "ClCCOCc1ccc(Cl)cc1Cl", "growth inhibition": -3.7}
{"smiles": "CCOC(=O)OC1CC2CC(OC(=O)OCC)c3cccc(Br)c3C2c2ccccc21", "note": "(stereo not given)", "growth inhibition": -5.3}
{"smiles": "Cc1ccc(C)c2c(CC(=O)O)c[nH]c12", "growth inhibition": 6.05}
